# Compound activity from PubChem BioAssay.
# Sampled rows, rich in hits. Any-hit rate of the full collection: about 1.4%.
# PrP UTR inh: inhibition of PrP 5' UTR reporter expression. 0.35% of 340,000 active. cell-based PrP 5' UTR mRNA reporter, plate reader. inhibition, % (concentration not given with the values); in the data active means inhibition above about 52%; further: 0 = median of the neutral control wells
# FadD28 binding: inhibitors of FadD28 bisubstrate probe binding, primary screen, biochemical, fluorescence polarization, single point; 0.22% of 360,000 active; inhibition, % at 12.5 µM; in the data active means inhibition above about 8.5%, passing the limit was not always enough
# PrPC TRFRET: inhibitors of human cell surface prion protein PrPC, primary screen, cell-based, TR-FRET; TR-FRET read-out; 0.43% of 370,000 active; inhibition, % at 13.8 µM; in the data active means inhibition above about 24%; further: 0% = median of the test wells and 100% = reference compound wells
# SSB-PriA inh: inhibitors of Klebsiella pneumoniae PriA binding to SSB C-terminal tail, primary screen, biochemical, AlphaScreen | PriA–SSB C-terminal tail interaction (Klebsiella pneumoniae) | AlphaScreen SSBct-PriA binding, biotinylated peptide | inhibition, % at 33 µM | 0.6% of 430,000 active | AID 1272365, 2023; in the data active means inhibition mostly above about 37%, no sharp cut-off; inactive means mostly below about 20%;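 further: plate controls were negative control peptide for no effect and reference peptide for full effect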
# Vc quorum ag: inducers of Vibrio cholerae quorum light production without autoinducers, primary screen, BH1578 luxS cqsA deficient, single point. V. cholerae BH1578 lux reporter, luminescence, 6 h. activation, % at 18.7 µM. 0.16% of 350,000 active. AID 588436, 2011; in the data active means activation mostly above about 9.7%, no sharp cut-off
# * = called active by the depositor; i = inactive; x = no result shown; ! = not active in a repeat.
SMILES,PrP UTR inh,FadD28 binding,PrPC TRFRET,SSB-PriA inh,Vc quorum ag
COc1ccc(-c2cc(=O)n(-c3nc4ccccc4[nH]3)[nH]2)cc1,-26,-1,7,40*,i
COc1cccc(C[C@@]2(O)C(=O)Nc3ccc(Br)cc32)c1,x,x,x,-11,x
NC(=O)C1CCN(C(=O)c2cc(-c3ccc(Cl)cc3)nc3ccccc23)CC1,-20,0,-10,4,i
FC(F)Oc1ccc(NC(=S)NCc2ccccc2)cc1,-17,1,6,0,0
COC(=O)c1ccc(C(=O)OC)c(NC(=O)c2cccn(Cc3ccccc3C)c2=O)c1,x,x,x,0,x
Cc1ccc(N2C[C@@H](c3nc(-c4ccc5c(c4)OCO5)no3)CC2=O)cc1F,x,x,x,-6,x
O=C(CN(CCc1ccccc1)Cc1ccccc1)Oc1ccccc1P(=O)(O)O,-3,0,3,92*,-1
COc1ccc(-c2csc3ncnc(Oc4ccc(C(C)(C)C)cc4)c23)cc1,x,x,x,-6,x
Oc1cccc2c(NC(=S)Nc3ccc(OC(F)F)cc3)cccc12,16,-5,-12,54*,i
Cc1c(Nc2cc(=O)oc3ccccc23)c(=O)n(-c2ccccc2)n1C,-3,-1,6,-2,17*
O=C(COc1ccccc1Cl)Nc1nnc(S(=O)(=O)N2CCCCCC2)s1,-21,-1,5,100*,0
S=C(Nc1ccc2nccnc2c1)N1CCCCCC1,x,x,x,22,x
CCNc1nc(NCC)nc(OCC(=O)O)n1,-5,0,-2,1,-4
Oc1ccccc1CNc1cccc2cccnc12,-31,-2,-18,20,0
Cc1ccc(NC(=O)C(=O)N2CCC(Cc3ccccc3)CC2)c([N+](=O)[O-])c1,x,x,x,39*,x
C[C@](O)(CNC(=O)c1ccc2c(c1)OCO2)c1cc2ccccc2s1,x,x,x,-5,x
CCCNc1nc(SC)nc2c1cnn2CCNC(=O)c1c(-c2ccccc2Cl)noc1C,x,x,x,62*,x
CCc1ccc(CSc2nccn2-c2ccccc2)cc1,2,-3,2,63*,-1
CC1=NN(c2nc(-c3ccc(F)cc3)cs2)C(=O)C1,-15,18*,x,-9,i
N#C/C(=C/c1ccco1)C(N)=S,-4,15*,2,-6,0
CCOc1ccc(S(=O)(=O)c2cnc(SCC(=O)Nc3cccc(Cl)c3)[nH]c2=O)cc1,x,x,x,-4,x
Cc1ccc(Cl)cc1S(=O)(=O)NCCc1ccc2c(c1)CCCN2C,x,x,x,59*,x
CCC(=O)OCC(=O)Nc1ccc(OC)cc1[N+](=O)[O-],-35,2,-3,-9,0
COc1cc2ccccc2cc1C(=O)N(CCN(C)C)c1nc2ccc(Br)cc2s1,-3,-3,-3,49*,0
O=C(C1=C(Nc2ccccc2)c2ccccc2S(=O)(=O)N1)c1ccccc1,-35,2,-6,42*,0
SMILES,PrP UTR inh,FadD28 binding,PrPC TRFRET,SSB-PriA inh,Vc quorum ag
NC(=O)CSc1cccc2cccnc12,x,x,x,64*,x
CC[C@@]1(C(=O)OC)N[C@H](CN(C)C(=O)Nc2ccc(C)cc2)[C@@H]2C(=O)N(Cc3ccccc3)C(=O)[C@@H]21,-27,-3,-1,-4,2
CC(C)(C)C(=O)Nc1ccc(C(=O)Nc2cccc(Oc3ccc(C(=O)O)c(C(=O)O)c3)c2)cc1,-36,-4,-7,-9,-1
COCc1nnc(NC(=O)c2ccc(S(=O)(=O)N3CCOCC3)cc2)o1,-13,0,3,-12,0
O=S(=O)(c1ccc2c(c1)CCCC2)N1CCOC2(CCOCC2)C1,x,x,x,2,x
Cc1ccc(/C=C/C(=O)NCc2ccc(S(N)(=O)=O)cc2)o1,0,-3,-5,-8,0
COc1cc(C)c(C)cc1S(=O)(=O)Nc1ccc2c(c1)CCC(=O)N2,x,x,x,-8,x
O=c1[nH]cnc2c1sc1nc(-c3ccccc3)c3c(c12)CCCC3,-16,-4,-5,-4,0
O=C(NCC(c1ccc(F)cc1)N1CCOCC1)c1cccs1 (stereo unspecified),x,x,x,-4,x
N#Cc1nc(Cc2cccc3ccccc23)oc1NCc1ccc(F)cc1,-11,0,1,45*,-1
O=C(NC1CCN(c2nc(-c3cccnc3)cs2)CC1)C1(c2cccs2)CCCC1,x,x,x,3,x
COc1ncccc1C(=O)NC1CC2CCC(C1)N2S(C)(=O)=O (stereo unspecified),x,x,x,-4,x
O=C(N/N=C/c1c(O)n(Cc2ccccc2)c(=O)c2ccccc12)c1cccnc1,0,11*,-1,x,i
COc1ccc(OC)c(Nc2nc(CC(=O)NCc3ccc(F)cc3)cs2)c1,x,x,x,18*,x
COc1cccc(-c2noc(CSc3nc(C)c(C)c(=O)[nH]3)n2)c1OC,x,x,x,-3,x
COc1nn(C)cc1C(=O)N1CCC(C(=O)Nc2ccccc2C(F)(F)F)CC1,x,x,x,-15,x
O=c1[nH][nH]c2c([N+](=O)[O-])ccc(F)c12,x,x,-16,x,x
COc1ccccc1N=CC1=C(O)CC(C)(C)CC1=O,x,x,x,-7,x
c1ccc(CCSc2nccn2-c2ccccc2)cc1,-37,-2,2,62*,0
CCOc1ccc(-n2cc(-c3ccccc3)c3c(SCC(=O)OCc4ccccc4)ncnc32)cc1,x,x,x,-13,x
O=C(CCc1ccccc1Br)N1CC(n2ccnn2)C1,x,x,x,-11,x
CNc1nc(-c2c[nH]c3ccccc23)cs1,-28,-1,3,52*,7
O=C(CSc1nccn1-c1ccc(F)cc1)Nc1ccc(Br)cc1,x,x,x,60*,x
COc1ccc(Oc2cnc(N)nc2-c2ccc(OC)cc2O)cc1,x,x,x,-4,x
Cc1cc(C)n(-c2nc(CCNC(=O)c3ccc(Cl)s3)cs2)n1,x,x,x,-3,x
SMILES,PrP UTR inh,FadD28 binding,PrPC TRFRET,SSB-PriA inh,Vc quorum ag
CN=c1scc(-c2cc(OC)ccc2OC)n1N=Cc1c(C)[nH]c2ccccc12,x,x,x,45*,x
Cc1cc(C(=O)NNC(=O)c2ccc(Cl)cc2)c2ccccc2n1,-19,0,3,-18,25*
C[C@@H](CCc1ccccc1)NC(=O)C1CN(S(=O)(=O)C2CC2)C1,x,x,x,-2,x
Cc1cccc(CC(=O)Nc2cc(C)nn2-c2nc(C)cc(=O)[nH]2)c1,x,x,x,51*,x
O=[N+]([O-])c1ccccc1Nc1cccc(F)c1,-24,-1,-4,49*,1
Cc1cc(O)c(C=O)c2c1C(=O)Oc1c(CO)c(O)c3c(c1O2)C(O)OC3=O (stereo unspecified),-5,18*,x,13,-1
CCc1ccc(N=c2c([N+](=O)[O-])nn(-c3ccc4c(c3)OCCO4)n2O)cc1,-3,2,-10,58*,0
O=C(c1ccc(-n2cccc2)cc1)N1CCN(Cc2ccccc2)CC1,-20,2,3,5,x
O=[N+]([O-])c1ccccc1Nc1ccccc1,-21,0,-9,70*,0
O=C(c1ccc(Cl)s1)N1CC(n2cc(-c3ccccc3)nn2)C1,x,x,x,-17,x
Cc1cccc(NC(=O)Nc2ccc(CN3CCN(c4ccccn4)CC3)cc2)c1,x,x,x,41*,x
Cc1cc(C)c2sc(N(CCCN3CCOCC3)C(=O)c3ccno3)nc2c1,x,x,x,-4,x
